Only a selection was taken, and hits are over-represented in it overall.
CBX7 inh = inhibitors of human CBX7 binding to H3K27me3 peptide; O95931; AlphaScreen His6-CBX7 / biotin-H3K27me3 peptide binding; hits give low values; normalised signal (fraction of DMSO) (concentration not given with the values); 1.1% of 66,000 active; in the data active = normalised signal below about 0.5
Target sequence (O95931 whole entry, looked up): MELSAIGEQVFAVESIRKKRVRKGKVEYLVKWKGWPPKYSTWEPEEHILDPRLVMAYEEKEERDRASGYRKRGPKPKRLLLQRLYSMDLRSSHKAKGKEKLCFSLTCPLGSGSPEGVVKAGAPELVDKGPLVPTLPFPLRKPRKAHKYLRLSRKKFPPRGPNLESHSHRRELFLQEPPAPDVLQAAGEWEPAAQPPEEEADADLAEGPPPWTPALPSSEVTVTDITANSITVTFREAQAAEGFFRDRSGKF
Hits are given with their value.

`O=C(NCCc1nc(-c2ccccc2)cs1)C1(c2ccccc2)CC1` gave CBX7 inh inactive.
CN(CC(=O)Nc1cc(F)ccc1F)S(=O)(=O)c1ccc2c(c1)n(C)c(=O)c(=O)n2C was read as CBX7 inh inactive.
Cc1ccccc1Cn1c(CNC(=O)Cc2ccccc2)nc2ccccc21 was read as CBX7 inh inactive.
For CCOC(=O)c1c(NC(=O)c2ccc(Oc3ccccc3)cc2)sc2c1CCC2 the results were CBX7 inh inactive.
Screening Cn1cc(CC(=O)Nc2cccc(Cl)c2)c2ccccc21 returned CBX7 inh inactive.
For COc1cc(OC)cc(-c2nnc(NC(=O)c3ccc(S(=O)(=O)N(C)Cc4ccccc4)cc3)o2)c1 the results were CBX7 inh 0.076.
For COc1ccccc1-c1cc(C(=O)Nc2cc(C(F)(F)F)ccc2Cl)no1 the results were CBX7 inh inactive.
O=C(NC1CCCCCCC1)C1c2ccccc2C(=O)N1CCc1ccc(Cl)cc1 (stereo not given) was read as CBX7 inh inactive.
`Cc1cccc(OCC(=O)Nc2c(C(=O)c3ccc(F)cc3)oc3ccccc23)c1C` gave CBX7 inh inactive.
COc1ccc(-c2noc(N(C)CC(=O)Nc3cc(C)on3)n2)cc1 was read as CBX7 inh 0.
Cc1ccc(Nc2nc(-c3ccc(S(=O)(=O)N4CCCCC4)cc3)cs2)cc1 was read as CBX7 inh inactive.
`Cc1sc2nc(Cc3ccccc3)nc(Nc3cccc(C(F)(F)F)c3)c2c1C` gave CBX7 inh inactive.
`COc1ccc(Cl)cc1S(=O)(=O)NCCc1c(C)[nH]c2ccc(C)cc12` gave CBX7 inh 0.48.
O=C(NCCN=C1NS(=O)(=O)c2ccccc21)c1cccc(Br)c1 was read as CBX7 inh inactive.
For O=C1CCc2cc(S(=O)(=O)NC(C(=O)NCc3ccc4c(c3)OCO4)c3ccccc3)ccc2N1 (stereo not given) the results were CBX7 inh inactive.
`c1ccc(Nc2c(-c3ccc(N4CCOCC4)cc3)nc3ccccn23)cc1` gave CBX7 inh inactive.
Cc1cccc2nc(-c3ccncc3)c(Nc3ccc4c(c3)OCO4)n12 was read as CBX7 inh inactive.
Cc1ccc(S(=O)(=O)C2(C(=O)Nc3cccc(C(F)(F)F)c3)CC2)cc1 was read as CBX7 inh inactive.
For Cc1ccc(C)c(-c2csc(Nc3ccc(Cl)cc3)n2)c1 the results were CBX7 inh inactive.
Cc1cccc(CN2CCN(CC(=O)NCCCSC3CCCCC3)C2=O)c1 was read as CBX7 inh inactive.
Screening COc1ccc(-c2cc(C(F)(F)F)n3nc(C(=O)Nc4ccc(F)cc4F)c(Cl)c3n2)cc1OC returned CBX7 inh inactive.
For O=C(NC1CCCC1)c1ccc2c(c1)N(Cc1c(F)cccc1Cl)C(=O)CS2 the results were CBX7 inh inactive.
For Cc1c(Cl)cccc1Nc1nc(-c2ccccc2)nc2ccccc12 the results were CBX7 inh inactive.
`COc1ccc(CNc2ccc3c(c2)ncn3C(C)(C)C)cc1` gave CBX7 inh inactive.
Screening Cc1cccc2nc(-c3ccccn3)c(Nc3ccc4c(c3)OCO4)n12 returned CBX7 inh 0.
c1ccc(Nc2nc(-c3cccs3)cs2)cc1 was read as CBX7 inh inactive.
For Cc1ccc(-c2csc(Nc3cccc(C)c3C)n2)cc1 the results were CBX7 inh inactive.
Screening O=S(=O)(c1ccc(Cl)cc1)N(CCCN1CCOCC1)Cc1cccs1 returned CBX7 inh 0.49.
For CCN(CC)S(=O)(=O)c1ccc(C(=O)Nc2nnc(-c3ccccc3Cl)o2)cc1 the results were CBX7 inh inactive.
O=C(Nc1ccc(Cl)c(Cl)c1)Nc1cccc2cccnc12 was read as CBX7 inh inactive.
For Cc1ccc(Nc2c(-c3ccc(N4CCOCC4)cc3)nc3cc(C)ccn23)cc1 the results were CBX7 inh inactive.
For CCOC(=O)c1cnc2cc(-c3ccc(C(C)(C)C)cc3)nn2c1C the results were CBX7 inh inactive.
Screening COc1ccc(NS(=O)(=O)c2cnc[nH]2)cc1OC returned CBX7 inh inactive.
CCOC(=O)c1ccc(NC(=O)[C@H](CC(C)C)N2Cc3ccccc3C2=O)cc1 was read as CBX7 inh inactive.
For Cc1ccc(CN2CCN(CC(=O)NCCN3CCCC3)C2=O)cc1 the results were CBX7 inh inactive.
For O=S(=O)(c1cccc(-c2nnc(-c3ccccc3)o2)c1)N1CCCCCC1 the results were CBX7 inh inactive.
Screening CCN(c1ccc(C)c(C)c1)S(=O)(=O)c1ccc2c(c1)CC(C)N2C(C)=O (stereo not given) returned CBX7 inh inactive.
c1ccc(Nc2c(-c3ccccn3)nc3ccccn23)cc1 was read as CBX7 inh 0.24.
`O=C(CCCN1C(=O)c2cccnc2C1=O)Nc1ccccc1F` gave CBX7 inh inactive.
Screening CCOC(=O)c1cnc2ccc(OC)cc2c1Nc1ccccc1Cl returned CBX7 inh inactive.
Screening Cc1ccc(Nc2c(-c3ccc(N4CCOCC4)cc3)nc3sccn23)cc1C returned CBX7 inh 0.49.
`COc1ccc(N2C(=O)CCC(C(=O)Nc3ccccc3OC)C2c2ccc(F)cc2)cc1` (stereo not given) gave CBX7 inh inactive.
Screening CCCN1C(=O)C(O)(CC(=O)c2ccc(C(C)C)cc2)c2cc(Br)ccc21 (stereo not given) returned CBX7 inh 0.14.
COc1ccc(-c2noc(N(C)CC(=O)Nc3ccc(OC)cc3OC)n2)cc1 was read as CBX7 inh inactive.
C=CCOc1ccc2nnc(-c3ccc(Br)cc3)n2n1 was read as CBX7 inh inactive.
`CC(NC(=O)CCn1nc(-c2ccccc2)ccc1=O)c1ccccc1` (stereo not given) gave CBX7 inh inactive.
For Cc1cccc(-c2nc3cc(NC(=O)c4ccc(Cl)cc4)ccc3o2)c1 the results were CBX7 inh inactive.
`O=C(c1ccc(C#Cc2ccccc2)o1)N1CCN(c2ccccn2)CC1` gave CBX7 inh 0.45.
Cc1ccccc1NC(=O)c1nc[nH]c1C(=O)Nc1ccccc1C was read as CBX7 inh inactive.
Cc1ccc2c(c1)N(CCC(=O)NCCC(C)C)C(=O)CO2 was read as CBX7 inh inactive.
`Cc1ccc(CNc2ccc3c(c2)ncn3C(C)(C)C)cc1` gave CBX7 inh 0.41.
Screening COc1ccc(C(=O)c2cn(Cc3ccc(C)cc3)c3ccccc3c2=O)cc1 returned CBX7 inh inactive.
Screening Oc1ccc(Nc2nc(-c3ccccc3Cl)nc3ccccc23)cc1 returned CBX7 inh inactive.
`CC(C)OCCCNC(=O)c1cc(=O)[nH]c2ccc(S(=O)(=O)N3CCCCC3)cc12` gave CBX7 inh inactive.
For COc1cc(NC(=O)Cc2ccc(OC)c(OC)c2)c2ncccc2c1 the results were CBX7 inh inactive.
CCCCNC(=O)C1CC(=O)N(CCc2ccccc2)C1 (stereo not given) was read as CBX7 inh inactive.
`CCc1cc(C(=O)Cc2ccc3ccccc3n2)c(O)cc1OC` gave CBX7 inh 0.34.
CCOC(=O)Cn1c(=O)c(-c2cc(Br)ccc2NC)nc2cc3ccccc3cc21 was read as CBX7 inh inactive.
COc1cccc(NC(=O)c2cn(CC(C)C)c(=O)c3cc(OC)c(OC)cc23)c1 was read as CBX7 inh inactive.
`Clc1ccc(-c2csc(Nc3ccccc3)n2)cc1Cl` gave CBX7 inh inactive.
`Cc1cccc2nc(-c3ccccn3)c(Nc3ccc4c(c3)OCCO4)n12` gave CBX7 inh 0.
For CCn1cnc2cc(NCc3cccc(OC)c3OC)ccc21 the results were CBX7 inh inactive.
Screening O=C(NCCO)C(=O)NCc1ccncc1 returned CBX7 inh inactive.
For Cc1nc(C)c(-c2csc(Nc3cccc(O)c3)n2)s1 the results were CBX7 inh inactive.
`Cc1ccc2c(c1)Oc1cc([N+](=O)[O-])cc(Oc3ccccc3C)c1C(=O)N2` gave CBX7 inh 0.049.
